In the library only some 1.7% were active in any assay of this set; here they are far more common.
GLP1R cytotox – cytotoxicity in counter-screen for GLP-1R inverse agonists; actives 0.13% (n = 410,000); Potency, µM (top dose mostly 38.3 µM), inactives show at the top dose activity change, negative = inhibition, most hits filed as inhibitors; AID 624418; HEK293 cAMP-luciferase reporter cells, luminescence, 24 h;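 also: loss of luciferase light is scored as toxicity; % is scaled to controls: 0 for no effect and ±100 for the full control effect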
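Step one: seed cells (200 cells/uL, DMEM with 10% Nu serum, 1% pen-strep). Step two: 12-hour incubation at 37 deg C. Step three: pin 23 nL compound, incubate 24 hr. Step four: add luciferase reagent, read luminescence 12 min later.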
PTHR1 agonist – agonists of human PTHR1 parathyroid hormone receptor; AID 743266; Potency, µM (series often up to 115 µM), without a hit: top-dose activation, actives largely listed as activators; Q03431; HEK293 GP2 PTHR1 cells, GloSensor cAMP luminescence, 1 h; actives 0.075% (n = 410,000); also: nearly all actives have a fitted effect of over 55% in size
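HEK-293-derived GP2 cells expressing PTHR1 and a GloSensor cAMP reporter, 3,000/well, plated overnight, given luciferin plus IBMX (each 0.5 mM as added) for 1 h at 37 °C, then compound for 1 h at 37 °C. Luminescence was read after 15 min at room temperature.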
RGS4 inhibitor – blocks human RGS4-accelerated GTP hydrolysis; P49798; Transcreener GDP fluorescence polarization, RGS4-accelerated GTP hydrolysis; Potency, µM (series often up to 114 µM), for the others: at the highest dose activity change, negative = inhibition, actives largely listed as inhibitors; actives 0.039% (n = 390,000); AID 504845; also: % is scaled to controls: 0 for no effect and ±100 for the full control effect; nearly all actives have a fitted effect of over 75% in size
Target sequence (P49798 whole entry, looked up): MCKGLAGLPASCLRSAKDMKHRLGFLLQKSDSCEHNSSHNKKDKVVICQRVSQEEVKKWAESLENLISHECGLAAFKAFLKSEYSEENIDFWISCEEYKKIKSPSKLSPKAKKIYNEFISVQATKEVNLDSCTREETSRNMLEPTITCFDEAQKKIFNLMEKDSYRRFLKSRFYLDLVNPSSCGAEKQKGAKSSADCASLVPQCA
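MLSMR compounds (23 nl, pin-transferred) preincubated 10 min at room temperature with a 500nM (2x) first reagent, then RGS4 at 900nM (2x) plus Transcreener GDP mix added; fluorescence polarization (620/688 nm) read before and after 90 min at 30 °C.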
GLP-1R agonist – agonists of human GLP-1 receptor; P43220; HEK293 GLP-1R CRE-luciferase, luminescence, 4-6 h; cells express a hypersensitive GLP-1R form; Potency, µM (top dose mostly 45.6 µM), for the others: top-dose activation, hits mostly activators; actives 0.007% (n = 380,000); also: % of control where 0% means no effect
GLP-1R inv ag – inverse agonists of human GLP-1 receptor; P43220; AID 624417; HEK293 GLP-1R CRE-luciferase, luminescence, 24 h; GLP-1R form is constitutively active; actives 1.6% (n = 410,000); Potency, µM (doses to about 38.3 µM), for the others: at the top dose activity change, negative = inhibition, hits mostly inhibitors; also: % is scaled to controls: 0 for no effect and ±100 for the full control effect; nearly all actives have a fitted effect of over 55% in size
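GLP-1R inverse agonism mode: basal reporter luminescence in engineered HEK293 cells measured after one day of compound exposure at 37 deg C, with a 12 min room-temperature detection step.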
The depositor's hits bear a star; i = inactive; u = inconclusive; x = no result shown; [ ] = remark or other dose. Calls follow the shape of the dose curve; as a rule, active = well fitted curve in the direction sought with a large enough effect; inconclusive = small, poorly fitted or top-dose-only effect, or another doubt; inactive = no such curve, though single readings can be large; an effect the other way counts as inactive or inconclusive. Potency is read from the fitted curve at half-maximal effect.

SMILES	GLP1R cytotox	PTHR1 agonist	RGS4 inhibitor	GLP-1R agonist	GLP-1R inv ag
Cc1nn(C(C)C)c(C)c1CN1CCC(C(=O)Nc2cccc(-c3cccc(F)c3)c2)CC1	u	-11.7%	13.3%	4.1%	5.01µM*
COc1ccc2cc1Oc1ccc(cc1)CC1c3c(cc(OC)c4c3Oc3cc5c(cc3O4)CCNC5C2)CCN1C (stereo not given)	11.2µM*	i	-11.4%	-5.7%	5.62µM*
N/C(=N\OC(=O)/C=C/c1ccccc1)c1ccccc1	-0.9%	-15.4%[57.5 µM]	8.7%	-4.3%	-2.2%
Cc1ccc(S(=O)(=O)N2CCCCC2)cc1NC(=O)CCOc1ccccc1	3.5%[1.53 µM]	-16.0%	-16.6%	8.9%	u
CCN(CC)S(=O)(=O)c1ccc2c(c1)N(CC(=O)NCc1ccccc1)C(=O)C1CCCCN21 (stereo not given)	-0.2%	i	-10.6%	x	5.9%
CCOC(=O)C(NC(=O)c1ccccc1Cl)(Nc1ccc(C)c(C)c1)C(F)(F)F (stereo not given)	-11.0%	-0.1%	2.8%	-4.2%	-29.2%
O=C(NCCc1cn2ccccc2n1)c1cc(COc2ccc3ncccc3c2)on1	-4.0%	-40.6%	4.0%	1.0%	12.6µM*
CC(C)(C)OC(=O)N1CCC[C@H]1c1nnc(SCc2c(F)cccc2Cl)o1	-12.4%	-21.8%	-8.2%[11.4 µM]	15.3%	8.91µM*
N#Cc1ccccc1NC(=O)C(=O)NCC(c1ccc2c(c1)OCO2)N1CCN(c2ccccc2)CC1 (stereo not given)	3.1%	u	-7.9%	x	3.0%
CC(C)Cn1c(CNC(=O)c2ccccc2)nc2ccccc21	-11.0%	-50.4%	-22.7%	2.9%	14.1µM*
CO/N=C(/CNC(=O)c1ccc(Cl)cc1Cl)c1ccc(Cl)cc1	12.2%	i	-10.7%	-6.5%	-5.7%
CCOC(=O)c1ccc(NC(=S)N(CCCN2CCCC2)Cc2cccs2)cc1	u	-12.3%	10.1%	4.7%	2.82µM*
CN(CC(=O)NC(=O)NCc1ccccc1)CC(=O)Nc1ccc(Cl)c(C(F)(F)F)c1	-24.7%	-48.5%	-1.1%	7.9%	7.94µM*
CCOC(=O)c1ccc(NC(=S)Nc2ccc(Cl)cn2)cc1	-1.4%	u	3.1%	-6.0%	-8.0%
COc1ccc(C)cc1NC(=O)C1CCCN(c2ncnc3onc(C)c23)C1 (stereo not given)	-11.1%	i	-9.3%	x	2.6%
C/C(Cl)=C\Cn1c(O)c(N=NC(N)=S)c2ccccc21	1.58µM*	-7.4%	-25.8%	u	u
O=C1NN(c2ccccc2)C(=O)C1=Cc1ccccc1	u	-14.1%	x	-1.2%	3.98µM*
CN1OC[C@@H]2CN(C(=O)CCc3ccccc3)[C@H](c3ccccc3Br)C[C@@H]21	-4.1%	-21.8%	x	9.4%	9.9%
O=C(Nc1ccccc1C(=O)Nc1nnc(C(F)(F)F)s1)c1ccccc1	3.16µM*	-40.3%	-10.4%	-5.8%	u
O=S(=O)(c1ccccc1Cl)N1CCC(Cc2ccccc2)CC1	39.9%	-18.7%	38.6%	5.8%	7.94µM*
O=C(CSc1nnnn1-c1cccc2ccccc12)Nc1ccc(C(=O)O)cc1	-20.9%	-0.4%	15.8%	-5.1%	13.5%
O=C(CCCN1C(=O)/C(=C/c2ccccc2)SC1=S)N1CCOCC1	u	-20.1%	10.9%	3.2%	8.91µM*
CCCN(C(=O)Cc1coc2cc(OC)ccc12)C1CCS(=O)(=O)C1 (stereo not given)	-1.5%	i	6.0%	-0.4%	0.9%
COc1ccccc1N1CCN(C(=O)Cn2ncc3ccsc3c2=O)CC1	0.4%	-16.2%	13.5%	-2.6%	9.4%
CCCCNC(=O)c1cccc(S(=O)(=O)N2CC3(C)CC2CC(C)(C)C3)c1 (stereo not given)	2.1%	-19.7%	6.9%	9.3%	10µM*
COc1ccc(-c2oc3c(c2C(=O)OCCCO)C(OCCCCCO)CCC3)cc1 (stereo not given)	-3.2%	-5.9%	x	7.9%	7.7%
O=C1NN=C(c2ccccc2)CC1c1ccc(Cl)cc1Cl (stereo not given)	-7.1%	i	15.7%	12.2%	7.94µM*
